Assay [1] is described as follows: qHTS assay to identify small molecule antagonists of the thyroid receptor (TR) signaling pathway (AID 743065). Also: nearly all actives have a fitted effect of over 55% in size. Also: potency is read from the fitted curve at half-maximal effect. In a few lines: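 GH3.TRE-Luc rat pituitary cells (two TREs driving luciferase) were dosed with compound, then stimulated with 1 nM T3 (final) for 23.5 h at 37 C. ONE-Glo luminescence was the read-out, with CellTiter-Fluor fluorescence as the cytotoxicity counter-screen.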

The subject of assay [2] is thyroid hormone receptor (rat, GH3 cells). The assay can be described thus: qHTS assay to identify small molecule agonists of the thyroid receptor (TR) signaling pathway (AID 743066; calls by dose curve).
Assay [3] concerns the target Estrogen receptor (Homo sapiens) (UniProt P03372). The experiment in a line: qHTS assay to identify small molecule antagonists of the estrogen receptor alpha (ER-alpha) signaling pathway (AID 743069; active = well fitted curve in the direction sought with a large enough effect in the signal ratio in the repeat runs, not every such curve was filed as active; the % refers to the signal ratio). In a few lines: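 HEK293 ER-alpha-UAS-bla GripTite cells, held overnight in 2% charcoal-stripped FBS, 5,000 cells/well, preincubated 4 h, then compound plus 17beta-estradiol for 18 h at 37C. Beta-lactamase read by LiveBLAzer B/G FRET substrate, 2 h at room temperature.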

A short description of assay [4]: qHTS assay to identify small molecule antagonists of the estrogen receptor alpha (ER-alpha) signaling pathway - cell viability counter screen (AID 743074; calls by dose curve;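 also: HEK293 cells carrying ER-alpha-UAS-bla reporter stimulated with 17beta-estradiol; nearly all actives have a fitted effect of over 45% in size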). On the technique in general: In qHTS, concentration-response curves come from the screen itself.
Assay [5] deals with Estrogen receptor (Homo sapiens) (UniProt P03372). The experiment in a line: qHTS assay to identify small molecule agonists of the estrogen receptor alpha (ER-alpha) signaling pathway (AID 743075; calls by dose curve).
Assay [6] shares this target. The experiment in a line: qHTS assay to identify small molecule agonists of the estrogen receptor alpha (ER-alpha) signaling pathway using the BG1 cell line (AID 743079). Also: nearly all actives have a fitted effect of over 20% in size. Also: potency is read from the fitted curve at half-maximal effect.
Assay [7] is described as follows: qHTS assay to identify small molecule antagonists of the estrogen receptor alpha (ER-alpha) signaling pathway using the BG1 cell line (AID 743080; calls by dose curve;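 also: BG1 cells stimulated with 17beta-estradiol alongside compound; series mostly up to about 70 µM; nearly all actives have a fitted effect of over 25% in size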). Summed up:
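Luciferase inhibition measured with ONE-Glo after 30 min at RT in BG1Luc4E2 cells given test compounds and 17beta-estradiol for 21.5 h at 37 C; CellTiter-Fluor viability read in the same wells beforehand.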

Assay [8] is described as follows: qHTS assay to identify small molecule antagonists of the estrogen receptor alpha (ER-alpha) signaling pathway using the BG1 cell line - cell viability counter screen (AID 743081).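 Also: compound given together with 17beta-estradiol as the ER stimulus; series mostly up to about 70 µM; nearly all actives have a fitted effect of over 45% in size.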
The target of assay [9] is Aromatase (Homo sapiens) (UniProt P11511). The experiment in a line: qHTS assay to identify aromatase inhibitors (AID 743083). Also: series mostly up to about 70 µM; nearly all actives have a fitted effect of over 55% in size.
A short description of assay [10]: qHTS assay to identify aromatase inhibitors - cell viability counter screen (AID 743084).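 Also: cells stimulated with testosterone during compound exposure; nearly all actives have a fitted effect of over 55% in size.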
For assay [11], the target named is Aryl hydrocarbon receptor (Homo sapiens) (UniProt P35869). The experiment in a line: qHTS assay to identify small molecule that activate the aryl hydrocarbon receptor (AhR) signaling pathway (AID 743085). Also: nearly all actives have a fitted effect of over 15% in size. Also: potency is read from the fitted curve at half-maximal effect.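 As to activation: HG2L7.5c1 human HepG2 liver cells with stably integrated DRE-driven firefly reporter; series mostly up to about 70 µM.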 Summed up:
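Stably transfected human liver carcinoma cells (HG2L7.5c1; 20 DRE-firefly luciferase) were incubated 5 h, dosed, and kept 24 h at 37C. Agonism was scored from increased luciferase luminescence.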

The nature of assay [12]: qHTS assay to identify small molecule that activate the aryl hydrocarbon receptor (AhR) signaling pathway - cell viability counter screen (AID 743086).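 Also: HepG2 liver cells carrying the AhR DRE luciferase reporter; series mostly up to about 70 µM; nearly all actives have a fitted effect of over 45% in size.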 Summed up: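 HepG2-AhR-luc (HG2L7.5c1) cells, 4000/well, treated 24 h at 37 C with compound; viability measured as CellTiter-Fluor fluorescence after 30 min in the same wells as the luciferase read.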
The target in assay [13] is Peroxisome proliferator-activated receptor gamma (Homo sapiens) (UniProt P37231). The experiment in a line: qHTS assay to identify small molecule agonists of the peroxisome proliferator-activated receptor gamma (PPARg) signaling pathway (AID 743094; active = well fitted activation curve with a large enough effect in the signal ratio in the repeat runs, not every such curve was filed as active; the % refers to the signal ratio). In a few lines: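 Beta-lactamase FRET fluorescence was the read-out after a 1 h room-temperature substrate step, following 17 h compound treatment at 37C of HEK293H cells expressing a UAS-driven bla reporter responsive to PPARg.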

For assay [14] the target is unchanged. The experiment in a line: qHTS assay to identify small molecule antagonists of the peroxisome proliferator-activated receptor gamma (PPARg) signaling pathway (AID 743191; calls by dose curve; also: series mostly up to about 63 µM; nearly all actives have a fitted effect of over 30% in size). In a few lines: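 GeneBLAzer PPARg UAS-bla HEK293H cells, 5 h post-plating, exposed to compounds 17 h at 37C. LiveBLAzer B/G FRET substrate added for 1 h at room temperature; beta-lactamase reporter read by fluorescence intensity.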

Assay [15] is described as follows: qHTS assay to identify small molecule antagonists of the peroxisome proliferator-activated receptor gamma (PPARg) signaling pathway - cell viability counter screen (AID 743194). Also: nearly all actives have a fitted effect of over 55% in size. The note with it: Potency: co-treated with 50 nM rosiglitazone unless noted. In a few lines: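 Cytotoxicity counter screen in PPARg-bla HEK293H cells, same wells as reporter assay. Compounds plus 50 nM rosiglitazone (final) for 17 h at 37 C, then viability read by CellTiter-Glo luminescence.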

The nature of assay [16]: qHTS assay for small molecule agonists of the antioxidant response element (ARE) signaling pathway (AID 743202; active = well fitted activation curve with a large enough effect in the signal ratio in the repeat runs, not every such curve was filed as active; the % refers to the signal ratio; also: potency is read from the fitted curve at half-maximal effect). Summed up: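 ARE-bla HepG2 cells (beta-lactamase reporter under the antioxidant response element), plated 5 hours, then exposed to compounds 16 hours at 37 C. LiveBLAzer B/G FRET substrate added for 2 hours at room temperature; fluorescence intensity read.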
The nature of assay [17]: qHTS assay for small molecule agonists of the antioxidant response element (ARE) signaling pathway - cell viability counter screen (AID 743203; calls by dose curve; also: nearly all actives have a fitted effect of over 55% in size). In a few lines:
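HepG2 cells carrying ARE-driven beta-lactamase; 2,000 cells/well; 5 hrs plating; compound pinned from DMSO; 16 hrs 37C/5% CO2; CellTiter-Glo added; 30 min RT; luminescence.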

Assay [18] in a line: qHTS assay for small molecule activators of the heat shock response signaling pathway - cell viability counter screen (AID 743209). Also: nearly all actives have a fitted effect of over 50% in size. Summed up: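 Luminescence from CellTiter-Glo, added after the beta-lactamase FRET read, gave the viability signal. Cells were HSE-bla HeLa treated with DMSO-dissolved compounds for 5 h at 37 C following overnight plating.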
Assay [19] in a line: qHTS assay for small molecule activators of the heat shock response signaling pathway (AID 743210; active = well fitted activation curve with a large enough effect in the signal ratio in the repeat runs, with a control signal flat, not every such curve was filed as active; the % refers to the signal ratio; also: series mostly up to about 63 µM). In a few lines:
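HSE-bla HeLa cells (beta-lactamase reporter under heat shock response elements), plated overnight, then exposed to compounds 5 h at 37 C; LiveBLAzer B/G FRET substrate added, 2.5 h at room temperature, fluorescence intensity read.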

Assay [20] is described as follows: qHTS assay to identify small molecule agonists of the peroxisome proliferator-activated receptor delta (PPARd) signaling pathway - cell viability counter screen (AID 743211). Also: nearly all actives have a fitted effect of over 55% in size. Summed up:
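In the same wells used for beta-lactamase reporter measurement, cytotoxicity is scored by CellTiter-Glo. HEK293H PPARd-bla cells receive compound for 17 h at 37C following a 5 h settling period.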

Several values for one entry are separate records, joined by “and”; a condition that tells them apart may be missing. Equal values may be shown once. Inconclusive results are not listed. A structure can be active in one record and inactive in another. Activity calls are given as the source filed them. Unless noted, calls follow the shape of the dose curve; as a rule, active = well fitted curve in the direction sought with a large enough effect in the repeat runs; inconclusive = weak or mixed curves; inactive = no such curve, though single readings can be large; an effect the other way counts as inactive or inconclusive.

Sequence of Estrogen receptor (Homo sapiens) (P03372 whole entry, looked up): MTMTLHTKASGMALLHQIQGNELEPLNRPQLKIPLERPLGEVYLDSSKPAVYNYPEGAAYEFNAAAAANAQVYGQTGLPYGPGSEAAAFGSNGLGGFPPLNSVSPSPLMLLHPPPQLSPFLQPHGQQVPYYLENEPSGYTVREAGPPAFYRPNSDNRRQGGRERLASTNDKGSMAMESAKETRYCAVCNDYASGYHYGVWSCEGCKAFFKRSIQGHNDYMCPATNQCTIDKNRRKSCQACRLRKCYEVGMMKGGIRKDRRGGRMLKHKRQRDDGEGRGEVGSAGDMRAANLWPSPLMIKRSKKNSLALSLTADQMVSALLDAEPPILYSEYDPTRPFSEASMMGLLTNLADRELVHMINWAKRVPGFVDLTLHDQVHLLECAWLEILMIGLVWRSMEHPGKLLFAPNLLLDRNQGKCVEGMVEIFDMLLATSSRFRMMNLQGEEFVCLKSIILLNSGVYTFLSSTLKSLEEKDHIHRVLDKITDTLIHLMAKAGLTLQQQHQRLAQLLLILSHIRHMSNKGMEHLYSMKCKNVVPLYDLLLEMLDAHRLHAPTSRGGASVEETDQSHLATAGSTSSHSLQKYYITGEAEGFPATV
Sequence of Peroxisome proliferator-activated receptor gamma (Homo sapiens) (P37231 whole entry, looked up): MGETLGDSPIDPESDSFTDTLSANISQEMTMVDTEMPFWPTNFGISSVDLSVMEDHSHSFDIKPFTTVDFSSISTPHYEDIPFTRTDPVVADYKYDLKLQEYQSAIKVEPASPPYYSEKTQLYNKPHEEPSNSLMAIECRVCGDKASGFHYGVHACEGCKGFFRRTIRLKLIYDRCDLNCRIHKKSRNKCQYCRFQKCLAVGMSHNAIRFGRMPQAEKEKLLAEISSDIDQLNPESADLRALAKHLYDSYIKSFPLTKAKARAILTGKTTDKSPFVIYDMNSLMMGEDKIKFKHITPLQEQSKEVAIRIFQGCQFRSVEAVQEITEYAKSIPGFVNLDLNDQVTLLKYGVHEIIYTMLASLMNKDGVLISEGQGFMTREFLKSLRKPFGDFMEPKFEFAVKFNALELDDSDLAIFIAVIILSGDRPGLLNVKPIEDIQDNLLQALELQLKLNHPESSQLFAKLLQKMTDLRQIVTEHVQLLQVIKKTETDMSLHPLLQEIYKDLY
Sequence of Aryl hydrocarbon receptor (Homo sapiens) (P35869 whole entry, looked up): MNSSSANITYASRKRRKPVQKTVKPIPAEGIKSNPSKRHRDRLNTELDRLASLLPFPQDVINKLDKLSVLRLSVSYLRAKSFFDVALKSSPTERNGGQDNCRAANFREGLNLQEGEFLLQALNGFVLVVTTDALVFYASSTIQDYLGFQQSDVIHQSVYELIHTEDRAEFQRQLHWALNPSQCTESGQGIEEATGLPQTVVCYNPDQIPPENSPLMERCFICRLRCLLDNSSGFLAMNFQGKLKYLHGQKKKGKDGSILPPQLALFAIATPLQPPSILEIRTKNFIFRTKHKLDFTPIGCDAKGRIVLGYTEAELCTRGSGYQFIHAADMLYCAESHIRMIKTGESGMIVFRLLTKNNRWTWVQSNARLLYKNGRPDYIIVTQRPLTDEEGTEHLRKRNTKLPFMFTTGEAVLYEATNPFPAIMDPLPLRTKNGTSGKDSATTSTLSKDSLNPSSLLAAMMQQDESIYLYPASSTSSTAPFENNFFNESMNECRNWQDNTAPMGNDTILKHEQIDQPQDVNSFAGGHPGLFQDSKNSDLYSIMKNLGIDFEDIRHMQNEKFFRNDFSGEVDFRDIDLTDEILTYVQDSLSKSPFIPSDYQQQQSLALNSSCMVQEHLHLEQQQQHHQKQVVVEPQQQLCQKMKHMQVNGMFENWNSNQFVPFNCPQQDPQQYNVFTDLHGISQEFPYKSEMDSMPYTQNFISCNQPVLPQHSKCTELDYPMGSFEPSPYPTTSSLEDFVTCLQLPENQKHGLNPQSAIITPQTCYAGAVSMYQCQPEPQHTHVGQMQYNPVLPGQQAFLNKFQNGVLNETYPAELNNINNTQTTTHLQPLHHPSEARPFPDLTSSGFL
Sequence of Aromatase (Homo sapiens) (P11511 whole entry, looked up): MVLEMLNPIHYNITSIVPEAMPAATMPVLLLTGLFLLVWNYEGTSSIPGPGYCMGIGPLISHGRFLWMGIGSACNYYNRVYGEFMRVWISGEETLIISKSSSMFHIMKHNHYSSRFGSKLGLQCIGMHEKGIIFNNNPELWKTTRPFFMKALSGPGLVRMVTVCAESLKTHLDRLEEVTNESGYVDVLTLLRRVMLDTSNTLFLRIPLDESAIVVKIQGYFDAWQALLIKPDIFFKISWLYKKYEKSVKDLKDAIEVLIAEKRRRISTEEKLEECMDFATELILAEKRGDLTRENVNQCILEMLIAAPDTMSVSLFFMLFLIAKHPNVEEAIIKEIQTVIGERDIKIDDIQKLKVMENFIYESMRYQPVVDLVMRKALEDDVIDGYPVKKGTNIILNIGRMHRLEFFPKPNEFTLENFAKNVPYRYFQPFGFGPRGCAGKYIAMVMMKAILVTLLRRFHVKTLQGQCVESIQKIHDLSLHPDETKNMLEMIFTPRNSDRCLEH

`O=P(O)(O)CCCl`: the Potency entry in assay [1], in assay [2], in [3], in assay [4], in [5] and in [6] was “inactive” throughout. The Potency result in [7], in [8], in assay [9], in assay [10], in assay [11] and in assay [12] was “inactive” throughout. Besides, the Potency result in [13], in assay [14], in assay [15], in assay [16], in assay [17] and in assay [18] was “inactive” throughout. Besides, the Potency entry in assay [19] and in assay [20] was “inactive” in each case.

Turning to `Nc1c(Cl)cc([N+](=O)[O-])cc1Cl`, the Potency result in assay [1], in assay [2], in [3], in assay [4], in [5] and in assay [6] was “inactive” throughout. Moreover, the Potency entry in assay [7], in assay [8], in assay [9], in assay [10], in assay [12] and in [13] was “inactive” throughout. Besides, the Potency entry in [14], in assay [15], in assay [16], in assay [17], in [18] and in [19] was “inactive” each time. In addition, the Potency entry in [20] was “inactive”.

Turning to `Nc1ccc(-c2ccccc2)cc1`, the Potency result in assay [1], in assay [2], in assay [3], in assay [4], in assay [5] and in assay [8] was “inactive” throughout. Also, the Potency result in assay [9], in [10], in assay [12], in assay [15], in assay [17] and in assay [18] was “inactive” in each case. In addition, the Potency in [6] is 25 nM (active) and 10.9 µM (active); in assay [11], 9.69 µM (active); in assay [16], “inactive and 27.3 µM (active)”.

As for `C=C(C)C(=O)OCC1CO1` (stereo not given), the Potency entry in assay [1], in assay [2], in [3], in assay [4], in assay [5] and in assay [6] was “inactive” in each case. Also, the Potency entry in assay [7], in assay [8], in [9], in [10], in [11] and in assay [12] was “inactive” in each case. The Potency result in assay [14], in assay [15], in assay [16], in assay [17] and in assay [18] was “inactive” throughout.

For `O=C(NC(=O)c1c(F)cccc1F)Nc1ccc(Cl)cc1`, the Potency entry in [1], in assay [2], in assay [3], in assay [4], in [5] and in assay [8] was “inactive” throughout. For the same molecule, the Potency entry in [9], in [10], in assay [12], in assay [14], in [15] and in assay [16] was “inactive” each time. Moreover, the Potency entry in assay [17], in assay [18] and in assay [19] was “inactive” throughout. The Potency result is “inactive and 2.43 µM (active)” in [6]; 97.1 nM (active) and 611 nM (active) in [11].

In the case of `Nn1cnnc1`, the Potency result in [1], in assay [2], in [3], in [4], in assay [5] and in assay [6] was “inactive” in each case. Also, the Potency result in assay [7], in [8], in assay [9], in assay [10], in assay [12] and in assay [13] was “inactive” in each case. The Potency result in assay [14], in [15], in assay [16], in [17] and in assay [18] was “inactive” in each case.

Consider `CC(C)NC(C)C`, for which the Potency entry in assay [1], in assay [2], in [3], in assay [4], in assay [5] and in assay [6] was “inactive” throughout. Moreover, the Potency entry in assay [7], in assay [8], in assay [9], in [10], in assay [11] and in assay [12] was “inactive” in each case. Besides, the Potency entry in assay [13], in assay [14], in [15], in assay [16], in assay [17] and in [18] was “inactive” each time. Also, the Potency result in assay [20] is “inactive”.

With `COc1ccc(C=O)cc1`, the Potency entry in assay [1], in assay [2], in [3], in [4], in [5] and in assay [6] was “inactive” throughout. Besides, the Potency result in assay [7], in [8], in assay [9], in [10], in [11] and in assay [12] was “inactive” in each case. Moreover, the Potency result in assay [13], in [14], in [15], in assay [16], in [17] and in [18] was “inactive” in each case. Moreover, the Potency result in [20] is “inactive”.

As for `O=[N+]([O-])c1cccc2ccccc12`, the Potency result in [1], in assay [2], in assay [3], in assay [4], in assay [5] and in [6] was “inactive” in each case. For the same molecule, the Potency result in [7], in assay [8], in [9], in assay [10], in assay [11] and in assay [12] was “inactive” throughout. Also, the Potency result in assay [14], in [15], in [16], in assay [17], in assay [18] and in [20] was “inactive” in each case.

For the molecule `NCc1cccnc1`, the Potency result in assay [1], in assay [2], in [3], in assay [4], in [5] and in [6] was “inactive” each time. Further, the Potency entry in assay [7], in assay [8], in assay [9], in assay [10], in assay [11] and in [12] was “inactive” throughout. The Potency result in assay [13], in assay [14], in assay [15], in assay [16], in assay [17] and in assay [18] was “inactive” each time. Besides, the Potency result in [19] and in assay [20] was “inactive” each time.

For `Nc1ccncc1`, the Potency result in assay [1], in assay [2], in assay [3], in [4], in assay [5] and in assay [6] was “inactive” each time. For the same molecule, the Potency result in [7], in [8], in [9], in [10], in [11] and in assay [12] was “inactive” in each case. For the same molecule, the Potency entry in assay [15], in assay [16], in assay [17], in assay [18] and in assay [20] was “inactive” in each case.

Turning to `Nc1cccnc1`, the Potency entry in [1], in assay [2], in assay [3], in assay [4], in assay [5] and in assay [6] was “inactive” throughout. For the same molecule, the Potency entry in assay [7], in [8], in assay [9], in assay [10], in [11] and in [12] was “inactive” each time. Also, the Potency result in assay [14], in assay [15], in assay [16], in assay [17] and in [18] was “inactive” throughout.

Regarding `CCCCNC(=O)n1c(NC(=O)OC)nc2ccccc21`, the Potency was 7.66 µM (active) and 8.63 µM (active) in [1]; 34.4 µM (active) in [6]; 34.2 µM (active) and inactive in [11]. Further, the Potency result in assay [2], in assay [3], in assay [4], in assay [5], in assay [7] and in assay [8] was “inactive” throughout. Also, the Potency result in [9], in assay [10], in assay [12], in [13], in [14] and in assay [15] was “inactive” in each case. The Potency result in [16], in assay [17], in assay [18], in [19] and in assay [20] was “inactive” each time.

Source of the values: PubChem BioAssay (Tox21).
